For some of these results: Potency and affinity values are given separately.

Common to all, as to parameters: scale not given: direction of the effect not stated beside the values
Assay [1] concerns the target Protein translocase subunit SecA (Escherichia coli (strain K12)) (UniProt P10408). Put plainly: Assay to Identify E. coli SecA ATPase Inhibitors. To be noted: 30 µM. It counts as functional.
In assay [2] the target is T1, Ubiquitin-activating enzyme e1, putative (Leishmania donovani (strain BPK282A1)) (UniProt E9BSI1).
T1 sequence (whole entry): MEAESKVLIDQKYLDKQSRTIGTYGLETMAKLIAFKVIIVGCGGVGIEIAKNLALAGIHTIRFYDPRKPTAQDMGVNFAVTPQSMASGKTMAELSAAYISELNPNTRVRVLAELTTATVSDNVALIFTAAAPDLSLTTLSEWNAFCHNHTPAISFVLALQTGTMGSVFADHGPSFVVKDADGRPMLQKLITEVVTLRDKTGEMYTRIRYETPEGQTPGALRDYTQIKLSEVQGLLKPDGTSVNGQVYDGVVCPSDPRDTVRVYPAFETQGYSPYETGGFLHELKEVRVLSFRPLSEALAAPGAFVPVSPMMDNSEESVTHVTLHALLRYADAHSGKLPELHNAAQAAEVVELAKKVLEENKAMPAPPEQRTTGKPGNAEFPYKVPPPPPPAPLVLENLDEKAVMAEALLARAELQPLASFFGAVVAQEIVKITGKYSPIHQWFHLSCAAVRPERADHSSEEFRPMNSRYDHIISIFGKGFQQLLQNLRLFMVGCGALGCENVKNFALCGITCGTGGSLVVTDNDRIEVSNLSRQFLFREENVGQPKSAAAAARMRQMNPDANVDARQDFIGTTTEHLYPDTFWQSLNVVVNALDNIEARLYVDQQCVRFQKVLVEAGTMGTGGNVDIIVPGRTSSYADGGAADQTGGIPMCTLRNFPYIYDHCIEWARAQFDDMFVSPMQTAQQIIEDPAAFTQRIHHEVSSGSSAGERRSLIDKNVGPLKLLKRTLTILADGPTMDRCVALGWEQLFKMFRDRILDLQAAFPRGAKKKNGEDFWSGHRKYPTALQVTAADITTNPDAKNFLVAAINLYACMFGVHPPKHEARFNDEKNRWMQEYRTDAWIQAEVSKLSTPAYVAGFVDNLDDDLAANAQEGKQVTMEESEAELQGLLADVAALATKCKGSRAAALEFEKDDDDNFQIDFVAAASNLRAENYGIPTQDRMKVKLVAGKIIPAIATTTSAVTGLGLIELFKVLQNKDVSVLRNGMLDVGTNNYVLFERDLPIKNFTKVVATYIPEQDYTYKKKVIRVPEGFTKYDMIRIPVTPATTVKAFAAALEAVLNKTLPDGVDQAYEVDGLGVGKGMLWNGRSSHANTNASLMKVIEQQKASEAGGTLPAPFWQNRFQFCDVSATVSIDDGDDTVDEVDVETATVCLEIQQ
Kind of assay: Leishmania donovani Ubiquitin Activating Enzyme (LdE1). It counts as functional. The following applies: 30 µM.

The target in assay [3] is AMP-activated protein kinase, AMPK (Homo sapiens) (UniProt P54646+O43741+P54619+Q9UGJ0+Q9Y478+Q13131+Q9UGI9). Put plainly: AMP-dependent Kinase enzyme assay. An in vitro enzyme assay that detects ADP turnover that is directly proportional to AMPK activity. This uses naive AMPK that is activated during the assay with MK-8722. It is filed as functional. The following applies: 30 µM.

Assay [4] has as its target Sialic acid-binding Ig-like lectin 9 (Homo sapiens) (UniProt Q9Y336). Put plainly: Hs-Siglec9 ALPHAscreen SOP 20170721. To be noted: 10 µM. On the technique in general: Alpha assays give light when donor and acceptor beads are brought close together.
The test system of another assay is Trypanosoma cruzi. Kind of assay: Trypanosoma cruzi phosphomannomutase and mannose-1-phosphate guanylyltransferase assay. To be noted: 10 µM. It counts as functional.
Assay [5] deals with T2, Arginase-2, mitochondrial (Homo sapiens) (UniProt P78540).
T2 sequence (whole entry): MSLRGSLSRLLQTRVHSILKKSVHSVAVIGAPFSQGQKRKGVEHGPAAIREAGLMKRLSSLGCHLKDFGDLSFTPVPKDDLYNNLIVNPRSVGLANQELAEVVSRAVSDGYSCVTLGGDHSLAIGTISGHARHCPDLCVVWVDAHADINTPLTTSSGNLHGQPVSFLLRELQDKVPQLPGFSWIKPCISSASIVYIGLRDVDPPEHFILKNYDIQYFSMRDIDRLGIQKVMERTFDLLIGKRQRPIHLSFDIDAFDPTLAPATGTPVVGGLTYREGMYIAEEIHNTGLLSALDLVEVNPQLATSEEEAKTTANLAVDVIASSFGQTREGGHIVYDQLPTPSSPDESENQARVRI
Put plainly: in vitro enzyme assay to detect the production of urea directly proportional to the activity of Arginase II. Note: in the data most compounds retested in dose-response had high values. It is filed as functional. To be noted: 33.3 µM.

The target of assay [6] is T3, Proteasome subunit beta (Trypanosoma cruzi) (UniProt O96673).
T3 sequence (whole entry): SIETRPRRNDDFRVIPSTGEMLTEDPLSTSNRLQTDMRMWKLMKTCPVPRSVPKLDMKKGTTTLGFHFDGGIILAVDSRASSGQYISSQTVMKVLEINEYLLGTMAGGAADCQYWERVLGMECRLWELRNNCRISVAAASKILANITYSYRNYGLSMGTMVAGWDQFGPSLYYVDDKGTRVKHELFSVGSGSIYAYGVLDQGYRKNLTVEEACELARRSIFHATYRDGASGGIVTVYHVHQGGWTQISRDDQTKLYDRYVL
Put plainly: Trypanosoma cruzi proteasome chymotrypsin-like activity (TcProtChymo) assay. Note: in the data most compounds retested in dose-response had high values. It is filed as functional. The following applies: 9.37 µM.

For another assay, the species on record is Homo sapiens. Put plainly: To identify inhibition of the IFN signalling (Jak-Stat) pathway via expression of an eGFP reporter gene under the control of an IFN-stimulated response element (ISRE) containing MxA promoter. It counts as functional. The following applies: 30 µM.
The target of assay [7] is T4, Tyrosyl-tRNA synthetase, putative (Trypanosoma cruzi (strain CL Brener)) (UniProt Q4DSP6).
T4 sequence (whole entry): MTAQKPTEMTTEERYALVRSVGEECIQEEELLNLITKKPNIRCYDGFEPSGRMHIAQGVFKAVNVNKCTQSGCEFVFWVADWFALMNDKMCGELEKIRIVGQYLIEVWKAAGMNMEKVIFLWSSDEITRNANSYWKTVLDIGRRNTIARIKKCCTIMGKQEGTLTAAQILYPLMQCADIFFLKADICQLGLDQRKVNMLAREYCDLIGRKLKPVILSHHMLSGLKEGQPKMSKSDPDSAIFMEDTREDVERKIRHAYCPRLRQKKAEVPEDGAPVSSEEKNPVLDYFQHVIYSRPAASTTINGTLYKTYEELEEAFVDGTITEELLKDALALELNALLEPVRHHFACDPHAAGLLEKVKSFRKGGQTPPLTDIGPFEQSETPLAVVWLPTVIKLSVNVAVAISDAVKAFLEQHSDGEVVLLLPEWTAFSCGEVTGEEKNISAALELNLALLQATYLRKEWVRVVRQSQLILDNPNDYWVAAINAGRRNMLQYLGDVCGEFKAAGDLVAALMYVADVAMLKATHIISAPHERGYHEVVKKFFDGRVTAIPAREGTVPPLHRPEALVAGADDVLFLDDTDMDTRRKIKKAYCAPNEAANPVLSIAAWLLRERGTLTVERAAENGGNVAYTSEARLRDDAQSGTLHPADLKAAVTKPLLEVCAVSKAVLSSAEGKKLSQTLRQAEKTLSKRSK
Put plainly: Trypanosoma cruzi tyrosyl tRNA synthetase (TcYRS) _High Tyrosine SOP. Note: in the data most compounds retested in dose-response had high values. It counts as functional. To be noted: 30 µM.

For assay [8], the target named is T4, Tyrosyl-tRNA synthetase, putative (Trypanosoma cruzi (strain CL Brener)). Put plainly: Trypanosoma cruzi tyrosyl tRNA synthetase (TcYRS) SOP. To be noted: 30 µM. It counts as functional.
The target in assay [9] is Chromo domain-containing protein 1 (Saccharomyces cerevisiae (strain ATCC 204508 / S288c) (Baker's yeast)) (UniProt P32657). Kind of assay: ScCHD-1 Enzyme Inhibition Assay. Note: in the data most compounds retested in dose-response had high values. To be noted: 30 µM. It is filed as functional.
Chromo domain-containing protein 1 (Saccharomyces cerevisiae (strain ATCC 204508 / S288c) (Baker's yeast)), sequence (P32657 whole entry, the tested form may be a part): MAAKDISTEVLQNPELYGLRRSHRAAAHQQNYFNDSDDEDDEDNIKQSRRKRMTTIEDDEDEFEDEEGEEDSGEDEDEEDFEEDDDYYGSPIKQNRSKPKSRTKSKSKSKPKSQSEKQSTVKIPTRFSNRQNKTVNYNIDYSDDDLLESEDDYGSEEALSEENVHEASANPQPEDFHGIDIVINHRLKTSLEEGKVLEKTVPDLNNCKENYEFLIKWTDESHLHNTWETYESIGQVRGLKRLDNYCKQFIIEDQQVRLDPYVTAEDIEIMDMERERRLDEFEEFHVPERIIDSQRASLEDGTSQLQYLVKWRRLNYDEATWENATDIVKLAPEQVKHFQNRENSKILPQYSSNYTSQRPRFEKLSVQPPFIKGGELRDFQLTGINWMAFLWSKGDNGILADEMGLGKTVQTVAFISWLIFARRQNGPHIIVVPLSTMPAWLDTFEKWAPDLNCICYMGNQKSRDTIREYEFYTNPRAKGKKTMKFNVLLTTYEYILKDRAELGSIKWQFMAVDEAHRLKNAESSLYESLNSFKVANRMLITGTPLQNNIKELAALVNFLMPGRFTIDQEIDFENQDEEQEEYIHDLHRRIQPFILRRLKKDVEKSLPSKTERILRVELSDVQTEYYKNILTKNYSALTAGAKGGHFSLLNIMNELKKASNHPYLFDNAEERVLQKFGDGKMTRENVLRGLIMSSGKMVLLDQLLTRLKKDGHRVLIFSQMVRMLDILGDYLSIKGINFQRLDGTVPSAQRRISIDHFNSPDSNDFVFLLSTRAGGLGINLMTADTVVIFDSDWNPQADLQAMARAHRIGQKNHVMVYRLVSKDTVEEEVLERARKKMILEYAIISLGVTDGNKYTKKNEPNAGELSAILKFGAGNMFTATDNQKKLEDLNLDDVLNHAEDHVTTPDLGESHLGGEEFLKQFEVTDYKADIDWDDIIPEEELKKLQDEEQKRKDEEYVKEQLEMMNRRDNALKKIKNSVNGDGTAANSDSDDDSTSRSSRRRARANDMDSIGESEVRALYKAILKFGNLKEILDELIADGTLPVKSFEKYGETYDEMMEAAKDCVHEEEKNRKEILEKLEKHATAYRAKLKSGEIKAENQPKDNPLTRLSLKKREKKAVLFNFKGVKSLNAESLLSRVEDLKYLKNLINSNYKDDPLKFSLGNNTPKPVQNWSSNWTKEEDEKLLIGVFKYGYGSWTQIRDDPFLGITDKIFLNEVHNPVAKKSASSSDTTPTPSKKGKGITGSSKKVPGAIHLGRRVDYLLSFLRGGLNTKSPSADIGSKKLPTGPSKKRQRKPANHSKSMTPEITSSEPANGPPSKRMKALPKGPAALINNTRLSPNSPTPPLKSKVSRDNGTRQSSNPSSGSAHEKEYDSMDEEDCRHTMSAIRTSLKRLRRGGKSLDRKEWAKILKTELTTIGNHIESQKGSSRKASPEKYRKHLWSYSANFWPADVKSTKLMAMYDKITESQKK

Sialic acid-binding Ig-like lectin 9 (Homo sapiens), sequence (Q9Y336 whole entry): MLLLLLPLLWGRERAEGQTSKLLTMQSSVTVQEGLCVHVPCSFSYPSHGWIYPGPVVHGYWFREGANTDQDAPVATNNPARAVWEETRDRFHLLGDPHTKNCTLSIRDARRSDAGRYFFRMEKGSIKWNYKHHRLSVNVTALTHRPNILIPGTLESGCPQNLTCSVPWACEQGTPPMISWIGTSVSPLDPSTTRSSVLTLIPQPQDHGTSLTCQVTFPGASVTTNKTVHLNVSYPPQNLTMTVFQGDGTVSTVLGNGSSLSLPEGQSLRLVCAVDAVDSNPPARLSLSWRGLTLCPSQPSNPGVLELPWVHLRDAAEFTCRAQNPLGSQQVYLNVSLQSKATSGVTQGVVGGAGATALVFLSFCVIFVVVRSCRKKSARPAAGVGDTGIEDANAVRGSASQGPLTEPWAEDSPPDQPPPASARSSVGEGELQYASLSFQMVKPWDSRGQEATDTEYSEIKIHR
Protein translocase subunit SecA (Escherichia coli (strain K12)), sequence (P10408 whole entry): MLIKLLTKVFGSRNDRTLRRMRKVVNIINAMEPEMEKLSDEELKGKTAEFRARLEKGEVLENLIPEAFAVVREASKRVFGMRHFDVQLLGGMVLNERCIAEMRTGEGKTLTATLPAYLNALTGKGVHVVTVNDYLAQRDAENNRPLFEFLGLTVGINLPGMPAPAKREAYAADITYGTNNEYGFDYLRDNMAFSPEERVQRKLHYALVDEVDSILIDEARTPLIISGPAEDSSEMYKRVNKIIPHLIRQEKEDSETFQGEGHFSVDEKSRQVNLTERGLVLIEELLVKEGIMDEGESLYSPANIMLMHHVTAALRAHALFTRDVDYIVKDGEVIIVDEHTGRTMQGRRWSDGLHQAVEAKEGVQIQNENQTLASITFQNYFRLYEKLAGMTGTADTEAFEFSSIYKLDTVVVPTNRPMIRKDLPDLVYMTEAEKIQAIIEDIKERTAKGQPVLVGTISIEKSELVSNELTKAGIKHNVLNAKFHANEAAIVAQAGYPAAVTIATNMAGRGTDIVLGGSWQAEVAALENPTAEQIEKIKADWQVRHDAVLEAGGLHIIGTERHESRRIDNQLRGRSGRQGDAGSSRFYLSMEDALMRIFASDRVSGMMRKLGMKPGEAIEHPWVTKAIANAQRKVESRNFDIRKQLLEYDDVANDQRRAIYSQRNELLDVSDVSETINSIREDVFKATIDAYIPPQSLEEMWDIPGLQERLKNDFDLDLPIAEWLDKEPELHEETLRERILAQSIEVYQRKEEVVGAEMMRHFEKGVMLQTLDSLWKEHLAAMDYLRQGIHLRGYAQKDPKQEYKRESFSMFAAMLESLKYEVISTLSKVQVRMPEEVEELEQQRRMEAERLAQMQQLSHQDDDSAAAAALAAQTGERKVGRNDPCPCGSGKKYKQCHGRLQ

With `CN(Cc1cnn(C)c1)C(=O)NC1CCN(c2ncccn2)CC1`, the Percent Effect is -7.21% in assay [1]; 13% in assay [2]; 1.2% in assay [3]; -4.13% in assay [4]; -10.7% with Trypanosoma cruzi; -0.356% in [5]. The Percent Effect in assay [6] is 6.25%; in the assay listed under Homo sapiens, 25.2%; in [7], 1.94%; in assay [8], 2.44%; in [9] it was -8.45%.

Take `CC(C)(C)N1CC(C(=O)N2CCN(CCn3cccc3)CC2)CC1=O` (stereo unspecified): the Percent Effect in assay [1] is -6.81%; in assay [2], 10.7%; in [3] it was -6.2%; in assay [4], 27.1%; in the assay with Trypanosoma cruzi, 4.97%; in assay [5] it was 22.4%. In addition, the Percent Effect in [6] is 12%; in the assay listed under Homo sapiens, 5.12%; in assay [7], 4.92%; in assay [8] it was 8.64%; in assay [9], -4.28%.

For `CC(C)Oc1cccc(C(O)CNC(=O)CCc2ccncc2)c1` (stereo unspecified), the Percent Effect in assay [1] is -3.24%; in assay [2], -5.48%; in assay [3] it was 2.43%; in assay [4], 13.4%; with Trypanosoma cruzi, -3.97%; in assay [5], -7.58%. Also, the Percent Effect came to 3.85% in assay [6]; 0.683% in the assay filed under Homo sapiens; 1.04% in [7]; 3.7% in assay [8]; 5.03% in [9].

For the molecule `CS(=O)(=O)c1ccc(CNC(=O)N2CCC(c3ccccc3)CC2)cc1`, the Percent Effect in assay [1] was -1.75%; in assay [2], 7.59%; in assay [3], 0.598%; in [4], -2.13%; in the assay on Trypanosoma cruzi it was -5.76%; in assay [5], 3.42%. The Percent Effect in [6] is 5%; in the assay filed under Homo sapiens, 8.31%; in [7], -3.45%; in assay [8] it was 1.27%; in assay [9] it was -6.29%.

With `Cc1cccc(CNC(CN2CCN(C)CC2)c2ccccc2)c1` (stereo unspecified), the Percent Effect is -2.61% in assay [1]; 8.11% in [2]; -13.3% in [3]; 17.7% in assay [4]; 3.23% in the assay on Trypanosoma cruzi; 29.5% in [5]. Besides, the Percent Effect in assay [6] was 7.3%; in the assay listed under Homo sapiens it was 25.7%; in assay [7] it was 5.38%; in assay [8] it was 11.1%; in assay [9] it was -5.02%.

Turning to `CCc1noc(CN2CCCC2c2noc(C3CC3)n2)n1` (stereo unspecified), the Percent Effect in assay [1] is 0.214%; in [2], 21.6%; in assay [3], -11.2%; in [4], -6.88%; with Trypanosoma cruzi, 3.68%; in [5] it was -10%. Besides, the Percent Effect in [6] is 12.8%; in the assay listed under Homo sapiens, 19.7%; in assay [7], 9.36%; in assay [8], 18.5%; in assay [9], -9.57%.

As for `O=C(CCNC(=O)C1CCCC1)NCc1cccnc1-n1cncn1`, the Percent Effect in assay [1] was -4.32%; in assay [2], 15.8%; in assay [3], -2.4%; in assay [4], 3.19%; in the assay on Trypanosoma cruzi it was -1.21%; in [5] it was -2.88%. Besides, the Percent Effect in assay [6] is 9.56%; in the assay listed under Homo sapiens, -0.451%; in assay [7], 14.3%; in assay [8], 25.9%; in assay [9] it was -0.359%.

With `COc1cc(CNC(=O)c2c(C)noc2C(C)C)ccn1`, the Percent Effect in assay [1] is -2.87%; in assay [2], 26%; in assay [3], -8.18%; in assay [4], 3.15%; in the assay on Trypanosoma cruzi it was 3.75%; in assay [5], 3.92%. In addition, the Percent Effect in assay [6] was 10.8%; in the assay filed under Homo sapiens it was 9.63%; in [7], 10.7%; in assay [8], 21.9%; in assay [9], -10.2%.

For `CC(O)CN1CCN(C(=O)c2ccc(Cn3cccc3)cc2)CC1` (stereo unspecified), the Percent Effect in assay [1] is -2.39%; in assay [2], 13.5%; in assay [3], -8.63%; in assay [4], -2.4%; in the assay with Trypanosoma cruzi, -3.49%; in assay [5] it was -6.81%. The Percent Effect in [6] was 17.8%; in the assay filed under Homo sapiens it was 6.79%; in assay [7], 10.3%; in assay [8], 25.9%; in assay [9], -2.47%.

Consider `COc1ccccc1Oc1ncccc1CNC(=O)C(C)N1CCCC1` (stereo unspecified), for which the Percent Effect is -3.48% in assay [1]; 12.5% in assay [2]; -6.43% in assay [3]; 29.1% in assay [4]; 3.4% in the assay on Trypanosoma cruzi; 50.3% in assay [5]. In addition, the Percent Effect was 11.8% in assay [6]; -6.43% in the assay filed under Homo sapiens; 4.21% in assay [7]; 12.8% in [8]; -9.98% in assay [9].

Regarding `Cc1ccc(N2CC3(COCCN(Cc4cccnc4)C3)OCC2=O)s1` (stereo unspecified), the Percent Effect in [1] is -6.13%; in assay [2], 2.6%; in assay [3], 20.6%; in assay [4], -4.32%; in the assay on Trypanosoma cruzi it was -2.27%; in assay [5], 0.645%. In addition, the Percent Effect was 4.18% in assay [6]; 21.4% in the assay filed under Homo sapiens; -2.12% in assay [7]; -3.85% in [8]; -1.59% in [9].

Source of the values: ChEMBL document CHEMBL3988442, “University of Dundee, Small-Polar-MMV Screening Library” (2021).
